This is part of a sample that, as a whole, favours compounds with a hit. Of some 83,000 tested, about 20% had one in any assay.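 Single-concentration screen, 48 h exposure, 96-well plates. Endpoint: percent growth. Below 10 = active.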 A number with no mark means an inactive call. The source made the active and inactive calls.
Tests used:
Assay in all cases: NCI-60 one-dose screen, 48 h (100 = growth as untreated, 0 = no growth, -100 = all killed)
Settings in all cases: 10 µM unless noted
[1] = test system: NCI-H23 lung
[2] = test system: NCI-H226 lung
[3] = test system: NCI-H322M lung
[4] = test system: HOP-62 NSCLC
[5] = test system: NCI-H460 lung
[6] = test system: HOP-92 NSCLC
[7] = test system: A549/ATCC NSCLC
[8] = test system: 786-0 renal
[9] = test system: COLO 205 colon
[10] = test system: NCI-H522 lung

Row | SMILES | growth [1] | growth [2] | growth [3] | growth [4] | growth [5] | growth [6] | growth [7] | growth [8] | growth [9] | growth [10] [%]
1 | CN1CCN(CC(=O)Nc2ccc3ncnc(Nc4ccc(Oc5cccc(C(F)(F)F)c5)c(Cl)c4)c3c2)CC1 | 53.1% | 81.5% | 26.5% | 54.1% | -69.4% (active) | 39.7% | 10.2% | -75.8% (active) | -39.5% (active) | 
2 | CCSc1oc(C)nc1[P+](c1ccccc1)(c1ccccc1)c1ccccc1 | 20.6% | 57.9% | 77% | 21.3% | 16.8% | 25.3% | 23.2% | 56.6% | -7.48% (active) | 24.8
3 | CC1(C)[C@@H](O[C@@H]2OC[C@@H](O[C@@H]3O[C@H](CO)[C@@H](O)[C@H](O)[C@H]3O[C@@H]3OC[C@@H](O)[C@H](O)[C@H]3O)[C@H](O)[C@H]2O[C@@H]2O[C@H](CO)[C@@H](O)[C@H](O)[C@H]2O)CC[C@]2(C)[C@H]3CC[C@]45OC[C@@]6(CC[C@](C)(C=O)C[C@H]64)[C@H](O)C[C@@]5(C)[C@]3(C)CC[C@@H]12 | -55.1% (active) | -65.2% (active) | -86.9% (active) | -82.9% (active) | -63% (active) | -63.7% (active) | -73.6% (active) | -75% (active) | -93.9% (active) | 
4 | CCS/C(Nc1ccccc1)=C(\C#N)C(=O)Nc1ccc(OC)cc1 | 48.3% | 57.9% | 51.6% | 34.2% | 10.1% | 44.5% | 34.6% | 39.5% | 17.5% | 
5 | CC(C)(C)n1cc(-c2ccnc(NCCNS(=O)(=O)c3ccc(O)cc3)c2)c(-c2cccc(O)c2)n1 | 98.6% | 102% | 105% | 101% | 104% | 102% | 97.3% | 103% | 91.9% | 
6 | COc1ccc(/C=C/c2c(C(=O)/C=C/c3ccccc3)c(C)nc3ccccc23)cc1 | 20% | 45.5% | 28.4% | -13.9% (active) | -48.1% (active) | 66.2% | 20.2% | 13.5% | 3.63% (active) | 
7 | O=C(Cc1cccc(OC(F)(F)F)c1)Nc1ccc(CCCCc2nnc(NC(=O)Cc3ccccn3)s2)nn1 | 80.3% | 60.6% | 39.8% | 74.5% | 74.2% | -4.64% (active) | 43.2% | 46.3% | 88.8% | 
8 | CCOC(=O)C(=CNc1cnc(Nc2ccc(N3CCOCC3)cc2)nc1Oc1ccc(OC)cc1)C(=O)OCC | 68.4% | 70.3% | 39.7% | 23.5% | 2.03% (active) | 30.3% | 22.2% | 30.8% | 65.9% | 
9 | C=CN(C(=O)N1CCN(c2cc3c(cc2F)c(=O)c(C(=O)O)cn3C2CC2)CC1)c1nc(-c2ccc(OC)cc2)cs1 | 12.7% | 37.8% | 15.3% | 18.5% | 10.8% | -14.1% (active) | 16.6% | 30.5% | 29.5% | 
10 | C/C(=N\O)[C@@H]1CC[C@]2(CO)CC[C@]3(C)[C@H](CC[C@@H]4[C@@]5(C)CCCNC(C)(C)[C@@H]5CC[C@]43C)[C@@H]12 | 89.6% | 92.6% | 94.2% | 90% | 72.6% | 65.6% | 76.6% | 92.3% | 81% | 
11 | O=c1c2c3c(sc2n2c(-c4cc(-c5ccccc5)no4)nnc2n1Cc1ccccc1)CCCC3 | 86.4% | 97.6% | 97.1% | 92.5% | 86% | 76.5% | 49.9% | 87.6% | 96.4% | 
12 | C/C(=N\O)c1ccc(NC(=O)CSc2nnc(-c3cc(-c4ccc(S(N)(=O)=O)cc4)nc4ccccc34)n2-c2ccccc2)cc1 | 89.6% | 80.4% | 86.5% | 95.5% | 67.2% | 66% | 79.5% | 72.6% | 78.3% | 
13 | CCO/C=N/C1=C(C#N)C(c2ccc(F)cc2)c2sc3c(F)cccc3c2O1 (centres undefined) | 61.2% | 67.8% | 65.4% | 50.9% | 16.3% | 58.8% | 40.6% | 35.2% | 78.3% | 
14 | COc1cc(NC(=O)c2cncnc2Nc2ccc3c(ccn3Cc3ccccn3)c2)cc(OC)c1 | 68.6% | 76.1% | 76.4% | 43.9% | 20.5% | 54.2% | 53.9% | 49.4% | 44.9% | 
15 | C=C(C)[C@@H]1CC[C@]2(C(=O)N3CCN(C)CC3)CC[C@]3(C)[C@H](CC[C@@H]4[C@@]5(C)CC[C@H](OC(=O)c6ccccc6C(=O)O)C(C)(C)[C@@H]5CC[C@]43C)[C@@H]12 | 99.9% | 99.4% | 101% | 98% | 103% | 102% | 104% | 101% | 111% | 
16 | O=C1Nc2ccccc2/C1=C/c1cccn1C(=O)c1ccc(Cl)s1 | 30.2% | 61.7% | 50.4% | 52.3% | 75.7% | 70.2% | 23.4% | 85.3% | 68% | 
17 | CCCCCCCCCCCCCOC(=O)c1c(C)[nH]c(/C=C2\N=C(c3ccc[nH]3)C=C2OC)c1C | 31.4% | -38.1% (active) | 32.7% | 30.1% | 16.1% | -6.46% (active) | -4.51% (active) | 22.3% | 7.58% (active) | 
18 | CC(=O)Oc1ccc(OC(C)=O)c2ccccc12 | 95.6% | 74.9% | 106% | 90.2% | 107% | -88.6% (active) | 98.7% | 107% | 112% | 
19 | CN(C)CCN1C(=O)c2cccc3c(/C=C/CN4C(=O)c5cccc6cccc(c56)C4=O)ccc(c23)C1=O | 93.8% | 98.7% | 84.3% | 88.9% | 93.7% | 94.2% | 85.3% | -84.5% (active) | 82.1% | 
20 | O=C1/C(=C\c2cccc3nccnc23)SC(=S)N1CCc1ccc(O)cc1 | 93.7% | 95.4% | 96.4% | 99.5% | 105% | -0.0093% (active) | 100% | 94.8% | 118% | 
21 | C/C(Cc1ccc(Cl)cc1)=C(\c1ccc(OCCCN(C)C)cc1)c1ccc(OC(=O)Cc2ccccc2)cc1 | 101% | 110% | 105% | 92.2% | 110% | 101% | 105% | 104% | 112% | 
22 | CN(Cc1ccccc1)c1nc(Cl)c(C2CC(c3ccccc3)=NN2c2ccccc2)s1 (centres undefined) | 88.3% | 89% | 97.6% | 84.5% | 101% | 86% | 85.7% | 93.9% | 105% | 
23 | O=S(=O)(Nc1cc(Sc2cccc3cccnc23)c(O)c2ccccc12)c1ccccc1 | 28.8% | 46.3% | 28.3% | 47.3% | 3.5% (active) | 33.1% | 15.7% | 36.6% | -47.6% (active) | 
24 | NC(=O)c1cccc([C@@H]2O[C@H](CO)[C@@H](O)[C@H]2O)c1 | 63.7% | 73.1% | 87% | 47.7% | 103% | 52.4% | 71.6% | 12.9% | 40.5% | 
25 | O=C(NC(Cc1nnc2n(Cc3ccccc3)c(=O)c3c4c(sc3n12)CCCC4)c1ccccc1)c1ccccc1 (centres undefined) | 90.9% | 113% | 93.3% | 71.1% | 94.4% | 74.6% | 90.4% | 81% | 107% | 
26 | O=C(CN1CCN(c2cc3c(cc2F)c(=O)c(C(=O)O)cn3C2CC2)CC1)N/N=C/c1ccco1 |  | 94.1% | 95% | 82.8% | 105% | 87.9% | 90.6% | 96.4% | 102% | 93.5
27 | COC(=O)N1CC(Oc2ccccn2)C2CC1c1ccccc1O2 (centres undefined) |  | 104% | 119% | 100% | 100% | 90.3% | 98.6% | 104% | 102% | 97.6
